Laboratory results reported in PubChem BioAssay (NCI).
About 83,000 compounds went through this panel and 20% of them were active in at least one assay; those are over-represented in the sample as a whole.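 Values shown are percent growth following 48 h exposure of cells in 96-well plates to a single concentration of compound; below 10 was considered active.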 Activity calls are given as the source filed them.

Columns and labels:
Experiment in all cases: NCI-60 one-dose screen, 48 h (100 = growth as untreated, 0 = no growth, -100 = all killed)
Conditions in all cases: 10 µM unless noted
EKVX NSCLC = test system: EKVX NSCLC
SN12C renal = test system: SN12C renal
UO-31 renal = test system: UO-31 renal
TK-10 renal = test system: TK-10 renal
ACHN renal = test system: ACHN renal
CAKI-1 renal = test system: CAKI-1 renal
A498 renal = test system: A498 renal
MOLT-4 leukemia = test system: MOLT-4 leukemia
SR leukemia = test system: SR leukemia
CCRF-CEM leukemia = test system: CCRF-CEM leukemia

Measured: growth

C[C@@H](C(=O)NCCCC#Cc1cnc(Nc2ccc(C#N)cc2)nc1NC1CC1)N(C)C(=O)/C=C/CN(C)C
active: A498 renal -5.21% | MOLT-4 leukemia 7.9% | SR leukemia 9.79%
inactive: EKVX NSCLC 33.5% | SN12C renal 35.9% | UO-31 renal 28.6% | TK-10 renal 63% | ACHN renal 14.3% | CAKI-1 renal 60.1%

O=C1C(=O)c2c(ccc3ccccc23)-c2ccccc21
active: SN12C renal -38.6% | UO-31 renal -32.4% | ACHN renal 1.97% | CAKI-1 renal -17% | MOLT-4 leukemia -31.3% | SR leukemia 5.07%
inactive: EKVX NSCLC 100% | TK-10 renal 14.7% | A498 renal 108%

O=C(CSc1nc2ccccc2c(=O)n1-c1ccccc1)Nc1ccc(C(=O)/C=C/c2ccc(Cl)cc2)cc1
inactive: EKVX NSCLC 103% | SN12C renal 101% | UO-31 renal 82.5% | TK-10 renal 110% | ACHN renal 102% | CAKI-1 renal 97.8% | A498 renal 95.2% | MOLT-4 leukemia 99.5% | SR leukemia 85.3%

Nc1n[nH]c2ccc([C@@H]3Nc4ccc5[nH]ncc5c4[C@H]4[C@H]5CCC(C5)[C@H]43)cc12
inactive: EKVX NSCLC 40.2% | SN12C renal 24.6% | UO-31 renal 46.3% | TK-10 renal 60.8% | ACHN renal 27.7% | CAKI-1 renal 16.4% | MOLT-4 leukemia 18%
active: A498 renal -20.5%

O=Cc1c(OCc2cnnn2CC(=O)Nc2ccc(Br)cc2)ccc2ccccc12
inactive: EKVX NSCLC 82.1% | SN12C renal 92.9% | UO-31 renal 66.3% | TK-10 renal 93.7% | ACHN renal 80.1% | CAKI-1 renal 93.9% | A498 renal 74.4% | MOLT-4 leukemia 93.7% | SR leukemia 95.9%

N#C/C(=C\c1c(-c2ccccc2)[nH]c2ccccc12)C(=O)c1ccccc1
inactive: EKVX NSCLC 68.5% | SN12C renal 54.4% | UO-31 renal 37.5% | TK-10 renal 74.5% | ACHN renal 65.9% | CAKI-1 renal 42.4% | A498 renal 57.9% | MOLT-4 leukemia 38.9% | SR leukemia 52.3%

O=C1C(Cl)=C(NCc2ccco2)C(=O)c2ccccc21
inactive: EKVX NSCLC 110% | SN12C renal 90.1% | UO-31 renal 97.3% | TK-10 renal 110% | ACHN renal 93.8% | CAKI-1 renal 93.9% | A498 renal 89.8% | MOLT-4 leukemia 91.1% | SR leukemia 63.9%

Nc1ccccc1-c1ccc(-c2ccc(Cl)cc2)c2c1[nH]c1ccccc12
inactive: EKVX NSCLC 70.6% | SN12C renal 66.5% | UO-31 renal 26.1% | TK-10 renal 84% | ACHN renal 75.2% | CAKI-1 renal 50% | A498 renal 72.4% | MOLT-4 leukemia 25.8% | SR leukemia 53.6%

Nc1nc2c(ncn2[C@@H]2O[C@H](CS)[C@@H](O)[C@H]2O)c(=O)[nH]1
inactive: EKVX NSCLC 95.8% | SN12C renal 97.2% | UO-31 renal 93% | TK-10 renal 96.3% | ACHN renal 99.8% | CAKI-1 renal 94.5% | A498 renal 99.9% | MOLT-4 leukemia 99% | SR leukemia 101%

O=C(Nc1ccc(Cl)cc1F)c1cc(F)ccc1O
inactive: TK-10 renal 14%
active: EKVX NSCLC 8.76% | SN12C renal 3.23% | UO-31 renal 5.66% | ACHN renal 3.61% | CAKI-1 renal -14.3% | CCRF-CEM leukemia 8.63% | MOLT-4 leukemia -13.3%

O=C(CN1C(=O)/C(=C\c2ccc(Cl)cc2)SC1=S)Nc1ncc(Cc2ccc(Cl)cc2)s1
inactive: EKVX NSCLC 96.5% | SN12C renal 104% | UO-31 renal 80.8% | TK-10 renal 111% | ACHN renal 103% | CAKI-1 renal 88.1% | A498 renal 115% | MOLT-4 leukemia 106% | SR leukemia 116%

CC1=C(C(=O)OCC2CCN(C(=O)OC(C)(C)C)CC2)[C@H](c2cccc(C#N)c2)C2=C(CC(C)(C)CC2=O)N1
inactive: EKVX NSCLC 62.6% | SN12C renal 52.9% | UO-31 renal 57.8% | TK-10 renal 69.7% | ACHN renal 35.4% | CAKI-1 renal 52.4% | CCRF-CEM leukemia 40.5% | MOLT-4 leukemia 25.3%

COC(=O)/C(=C\c1c(-c2ccccc2)[nH]c2ccccc12)S(C)(=O)=O
inactive: EKVX NSCLC 58% | SN12C renal 59.4% | UO-31 renal 41.5% | TK-10 renal 67.2% | ACHN renal 56.8% | CAKI-1 renal 46.4% | A498 renal 29% | MOLT-4 leukemia 25.6% | SR leukemia 45.1%

O=Cc1c(OCc2cnnn2CC(=O)Nc2ccc(Cl)cc2)ccc2ccccc12
inactive: EKVX NSCLC 96.6% | SN12C renal 97.3% | UO-31 renal 73.2% | TK-10 renal 118% | ACHN renal 94.9% | CAKI-1 renal 94% | A498 renal 96.7% | MOLT-4 leukemia 90.7% | SR leukemia 90.5%

CCn1c(Cc2ccccc2Nc2c(Cl)cccc2Cl)nnc1SCC(=O)NN1C(=O)/C(=C/c2cccc(OC)c2OC)SC1=S
inactive: EKVX NSCLC 93.2% | SN12C renal 95% | UO-31 renal 77.3% | TK-10 renal 108% | ACHN renal 96.9% | CAKI-1 renal 94.1% | A498 renal 103% | MOLT-4 leukemia 95.8% | SR leukemia 102%

COc1cccc(C(=O)Cn2cc(/C=C(\C#N)S(=O)(=O)c3ccccc3)c3ccccc32)c1
active: A498 renal -75.9%
inactive: EKVX NSCLC 114% | SN12C renal 83.7% | UO-31 renal 70.4% | TK-10 renal 106% | ACHN renal 111% | CAKI-1 renal 118% | MOLT-4 leukemia 103% | SR leukemia 99.4%

COC(=O)/C(=C\c1c(C)[nH]c2ccccc12)S(=O)(=O)c1ccccc1
active: A498 renal -3.18%
inactive: EKVX NSCLC 61.3% | SN12C renal 39.7% | UO-31 renal 23.8% | TK-10 renal 46.8% | ACHN renal 49.1% | CAKI-1 renal 27% | MOLT-4 leukemia 15.5% | SR leukemia 27.2%

CC(=O)O[C@@H]1/C=C/C(=O)N[C@@H](C)CCC/C=C/[C@@H]2CCC[C@H]21
inactive: EKVX NSCLC 116% | SN12C renal 102% | UO-31 renal 93.7% | TK-10 renal 112% | ACHN renal 112% | CAKI-1 renal 98.9% | A498 renal 121% | MOLT-4 leukemia 93.6% | SR leukemia 87.4%

COc1ccc(OC)c(NC(=O)/C(C#N)=C/c2ccco2)c1
inactive: EKVX NSCLC 94% | SN12C renal 101% | UO-31 renal 67.8% | TK-10 renal 114% | ACHN renal 93.6% | CAKI-1 renal 90.4% | A498 renal 101% | MOLT-4 leukemia 78.7% | SR leukemia 74.3%

CN1CCN(Cc2ccc(NC(=O)c3cncc(C#Cc4nc(N)nc5[nH]ncc45)c3)cc2C(F)(F)F)CC1
active: MOLT-4 leukemia 8.02%
inactive: EKVX NSCLC 109% | SN12C renal 89.7% | UO-31 renal 122% | TK-10 renal 126% | ACHN renal 99.8% | CAKI-1 renal 66.5% | A498 renal 102%

COc1ccc(-c2cn[nH]c2-c2cc(OC)c(OC)c(OC)c2)cc1OCc1ccccc1
inactive: EKVX NSCLC 33.5% | SN12C renal 62.3% | UO-31 renal 25.6% | TK-10 renal 50.9% | ACHN renal 34.1% | CAKI-1 renal 28.9% | MOLT-4 leukemia 64.5% | SR leukemia 27.5%
active: A498 renal -18.9%

COc1cc2nc(-c3cccc4cccnc34)nc(NC3CCN(Cc4ccccc4)CC3)c2cc1OC
active: EKVX NSCLC -66.2% | SN12C renal -82.4% | UO-31 renal -83% | TK-10 renal -88.7% | ACHN renal -94.5% | CAKI-1 renal -88.3% | A498 renal -72.2% | MOLT-4 leukemia -32.4% | SR leukemia -7.18%

O=C(Nc1ccc(Br)cc1F)c1cc(Cl)ccc1O
active: EKVX NSCLC 8.37% | SN12C renal -5.66% | UO-31 renal 9.99% | TK-10 renal 0.819% | ACHN renal 0.275% | CAKI-1 renal -21.3% | A498 renal -70.2% | MOLT-4 leukemia -28.1%

CC1=NCC2NC(=O)NC(C)=C12 (stereo unspecified)
inactive: EKVX NSCLC 100% | SN12C renal 99.2% | UO-31 renal 83.6% | TK-10 renal 95.9% | ACHN renal 109% | CAKI-1 renal 92.8% | CCRF-CEM leukemia 99.7% | MOLT-4 leukemia 107% | SR leukemia 104%

COC(=O)[C@H](NC(=O)C1(C)CCC[C@]2(C)[C@H]3C[C@H]4C(C(C)C)=C[C@]3(CC[C@@H]12)[C@@H]1C(=O)CCC(=O)[C@@H]14)C(C)C (stereo partly specified)
inactive: EKVX NSCLC 94.9% | SN12C renal 99.8% | UO-31 renal 90.7% | TK-10 renal 127% | ACHN renal 100% | CAKI-1 renal 88.4% | CCRF-CEM leukemia 104% | MOLT-4 leukemia 102% | SR leukemia 89.7%

CCCCCCCCCCCCCCn1cc(C2=C(c3coc4ccc(OC)cc34)C(=O)NC2=O)c2ccccc21
inactive: EKVX NSCLC 90.9% | SN12C renal 100% | UO-31 renal 83.5% | TK-10 renal 102% | ACHN renal 102% | CAKI-1 renal 88.8% | CCRF-CEM leukemia 101% | MOLT-4 leukemia 118% | SR leukemia 111%

O=C(CN1C=NC2C(N3CCOCC3)=NC=NC21)c1cccc2ccccc12 (stereo unspecified)
inactive: EKVX NSCLC 86.5% | SN12C renal 95.5% | UO-31 renal 71.6% | TK-10 renal 130% | ACHN renal 97.8% | CAKI-1 renal 73.1% | CCRF-CEM leukemia 104% | MOLT-4 leukemia 93.3% | SR leukemia 85.1%

Cc1cccc2c(=O)c3c(sc12)c(NCCN)nc1ccccc13
active: EKVX NSCLC -0.232% | SN12C renal -75.8% | UO-31 renal -77.1% | TK-10 renal -73.7% | ACHN renal -97.6% | CAKI-1 renal -58.4% | CCRF-CEM leukemia -34.5% | MOLT-4 leukemia -59% | SR leukemia -28.3%

NC(CCc1nc2ccccc2c(=O)[nH]1)C(=O)O (stereo unspecified)
inactive: EKVX NSCLC 99.7% | SN12C renal 96.6% | UO-31 renal 86.7% | TK-10 renal 102% | ACHN renal 113% | CAKI-1 renal 87.5% | CCRF-CEM leukemia 103% | MOLT-4 leukemia 103% | SR leukemia 96.8%
